Results filed as inconclusive are left out. Values without a mark were called inactive. Active and inactive are the calls of the source. The call rests on the fitted dose curve; in most records, active means well fitted inhibition curve with a large enough effect; inconclusive means small, poorly fitted or top-dose-only effect; inactive means flat fitted curve, though single readings scatter.
On the % scale 0 is the no-effect control and ±100 the full control effect.

Chain of Calcium and integrin-binding protein 1 (Homo sapiens) (Q99828 whole entry, looked up): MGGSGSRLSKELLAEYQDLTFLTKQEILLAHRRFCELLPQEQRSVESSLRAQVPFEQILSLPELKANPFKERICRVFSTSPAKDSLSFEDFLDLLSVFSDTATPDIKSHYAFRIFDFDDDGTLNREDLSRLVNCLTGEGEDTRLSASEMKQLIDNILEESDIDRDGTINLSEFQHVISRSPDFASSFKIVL

In this experiment the target is Calcium and integrin-binding protein 1 (Homo sapiens) (UniProt Q99828). In words: Primary qHTS for Identification of Calcium Integrin Binding Protein 1 (CIB1) Competitor (AID 1508620). Further: top concentration of the series differs between compounds. The conditions noted are these: CIB1-GST / FITC-alphaIIb peptide fluorescence polarization; series mostly up to 114 µM; activity change, negative = inhibition: at the top concentration. The method in brief:
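Fluorescence polarization competition: GST-tagged CIB1 (1 uM final) preincubated with compound 15 min at room temperature, then FITC-labelled alphaIIb peptide (100 nM final) added. After 15 min at room temperature, polarization read at Ex 480/Em 540.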
Background: Quantitative high-throughput screening tests each substance at several concentrations.
For the compound `CO[C@@H]1[C@H](O)CCC2(CO2)[C@H]1[C@@]1(C)O[C@@H]1CC=C(C)C` (some centres undefined), the “activity change, negative = inhibition” value is 5.72%. On the same count and under the same terms, with `COc1ccc(OC)c(-c2ccc(NC(=O)c3ccncc3F)cc2)c1` the figure was 0.805%. `Cc1cn(CCN2CCN(c3ccccc3-c3cc(C#N)cc(C(=O)NCCCN4CCCC4)c3)CC2)c2ccccc12`: the Potency entry was “inactive”. As to `CC(C)(CO)c1cc2cc(NC(=O)C3(c4ccc5c(c4)OC(F)(F)O5)CC3)c(F)cc2n1CC(O)CO` (centres undefined), the “activity change, negative = inhibition” value was -0.578%.

Take `C=C1CCC2[C@](C)(CCC[C@@]2(C)C=O)[C@H]1CC/C(C)=C/CO` (some centres undefined): the “activity change, negative = inhibition” value was -0.479%. For the compound `CN(C)S(=O)(=O)c1ccc(NC(=S)N2CCC(C(O)(c3ccccc3)c3ccccc3)CC2)cc1`, the “activity change, negative = inhibition” value was 3.96%. Same read-out and setting: to `C=CC(=O)N1CCCN(c2cc(NCCC(=O)O)nc(-c3ccccn3)n2)CC1` belongs -18.6%; to `C/C(=C/CO)CCC1C(C)CCC2C(C)(C)CCCC12C` (centres undefined), 0.443%; to `C=C1C(=O)OC2C3=C(C)C(=O)CC3C(C)CC(O)C12` (centres undefined), -5.59%.

Consider `Nc1nc(OCc2cc(Br)cs2)c2[nH]cnc2n1`, for which the “activity change, negative = inhibition” value was -5.96%. On the same count and under the same terms, to `C/C=C(/C)C(=O)OC1C=C2C3C(C)C(C)C(OC(=O)C(C)C(C)O)CC3(C)CCC2(C)C2(C)CC(OC(C)=O)C3C(C)(C)C(O)C(=O)CC3(C)C12` (centres undefined) belongs -3.23% [at 30.2 µM]; to `O=C1Nc2ccccc2-c2nc3ccccc3c(=O)n2-c2c(O)cccc21`, -6.57% [at 57.7 µM]; to `N#Cc1ccc(O[C@@H]2c3ccccc3C[C@H]2N2CCC[C@@H](N)C2)c(Cl)c1`, 1.1%. Take `C#CCCCn1cc(-c2cccc3c2N[C@H](C)CC(=O)N3)cn1`: the “activity change, negative = inhibition” value was 1.88%. On the same count and under the same terms, with `COc1ccccc1OCCN1CC(COc2cccc3[nH]c4ccccc4c23)OCC1=O` (centres undefined) the figure was -5.72%; with `CCC(C)C(=O)OC1C(C)C2(O)C(C=C(CO)CC3(O)C(=O)C(C)=CC32)C2C(C)(C)C12OC(=O)C(C)C` (centres undefined), -2.69% [at 57.7 µM]. On the same count and under the same terms, to `O=c1cc(NCCCN[C@@H]2CCOc3c(Br)cc(Br)cc32)[nH]c2ccsc12` belongs 14.4%; to `C/C(=N\N=C(N)N)c1cc(NC(=O)CCCCCCCCC(=O)Nc2cc(/C(C)=N/N=C(N)N)cc(/C(C)=N/N=C(N)N)c2)cc(/C(C)=N/N=C(N)N)c1`, 75.8%. The same measure, in the same setting: to `CC(=O)O[C@H]1CC2C(COC(=O)CC(C)C)=CO[C@@H](OC(=O)CC(C)C)C2[C@]12CO2` (some centres undefined) belongs -9.83% [at 57.7 µM]; to `C=C1C(=O)O[C@@H]2/C=C(\C)CC/C=C(/C=O)[C@H](OC)[C@@H](OC(=O)C(C)C)[C@@H]12`, -4.26% [at 57.7 µM]; to `C[C@@H](NC(=O)[C@H](O)c1cc(F)cc(F)c1)C(=O)N[C@@H]1C(=O)N(C)c2ccccc2-c2ccccc21`, 3.52%. With `COc1ccc(Oc2c(Cl)cnn(-c3cc(C)cc(C)c3)c2=O)cc1`, the “activity change, negative = inhibition” value is 1.01%.

Take `COC(=O)c1ccc2c(c1)[nH]c1ncnc(NCCCN3CCCCC3)c12`: the “activity change, negative = inhibition” value is 7.1%. The same measure, in the same setting: to `Cc1nnc(-c2ccc(-c3ccc(C(=O)Nc4ccc(O)c(N5CCN(C)CC5)c4)cc3)c(C)c2)o1` belongs -1.68%; to `COc1ccc(CCCN2CCC(COC(c3ccccc3)c3ccccc3)CC2)cc1`, 0.172%.

On to `CCc1cc(C(N)=O)ccc1-n1nc(C(C)C)c2c(-n3cnc(-c4cnn(C)c4)c3)ccnc21`, for which the “activity change, negative = inhibition” value was -13.4%.

Take `CC/C=C\CC1C(=O)C=CC1(CCCCC1CCC(=O)O1)OC(C)=O` (centres undefined): the “activity change, negative = inhibition” value was -4.57% [at 57.7 µM]. The same measure, in the same setting: to `CCOC(=O)c1cnc2ccc(-c3cncc(NS(=O)(=O)c4ccccc4)c3)cn12` belongs -5.92%. On the same count and under the same terms, with `CC(=O)O[C@@H]1C[C@]2(C)[C@@]3(CCC4[C@@]5(C)CC[C@H](O[C@@H]6O[C@H](C(=O)O)[C@@H](O)[C@H](OC7OC(CO)C(O)C(O)[C@H]7O[C@@H]7O[C@@H](C)[C@H](O)[C@@H](O)[C@H]7O[C@@H]7OC[C@](O)(CO)[C@H]7O)[C@H]6OC6OC(CO)C(O)C(O)C6O)C(C)(C)C5CC[C@]42C)OC[C@@]12CCC(C)(C)CC23` (some centres undefined) the figure was -0.726% [at 12.4 µM]. On the same count and under the same terms, to `Cc1cnn(-c2ccccc2)c1NC(=O)COCc1ccccc1` belongs 2.29%; to `Cc1cc(N2CCN(C(=O)Oc3ccc(-c4ccccc4)cn3)CC2)c2ccccc2n1`, 5.2%; to `CC1(C)CC[C@]2(C(=O)O[C@@H]3O[C@H](CO)[C@@H](O)[C@H](O)[C@H]3O)CC[C@]3(C)C(=CCC4[C@@]5(C)CC[C@H](O[C@@H]6O[C@H](C(=O)O)[C@H](O)[C@H](O)[C@H]6O)C(C)(C)C5CC[C@]43C)[C@@H]2C1` (some centres undefined), 2.55% [at 30.2 µM]. Turning to `O=C(Nc1ccccc1)N1CCN(c2nc(-c3ccccc3)ns2)CC1`, the “activity change, negative = inhibition” value was 1.87%. As for `COC1=CC(=O)C[C@@H](C)[C@@]12Oc1c(Cl)c(OC)cc(OC)c1C2=O`, the “activity change, negative = inhibition” value is 4.71% [at 57.7 µM].

The values are drawn from PubChem BioAssay (NCATS).
